The values that follow come from PubChem BioAssay AID602261 (Sanford-Burnham Center for Chemical Genomics, 2012).

Each structure is given as a SMILES string. Among all 360,000 compounds or so, about 2,400 (0.67%) were called active.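 How the source made its calls: active means compounds whose normalised, plate-corrected inhibition of enzyme fluorescence in the single-dose primary screen is 50% or more; inactive means the rest.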 The entries come from a sample that favours actives as a whole.

The target in the experiment is Fatty acid synthase (Homo sapiens) (UniProt P49327). Briefly: FAS thioesterase domain inhibitors, primary screen, biochemical, fluorescence intensity, uHTS (AID 602261).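 Further: 0% = DMSO with enzyme and 100% = substrate without enzyme.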 Particulars: recombinant FAS-TE, OMFH fluorogenic substrate, fluorescence endpoint; at 15 µM; stronger effect = higher value.
Sequence of Fatty acid synthase (Homo sapiens) (P49327 whole entry, looked up, the tested form may be a part): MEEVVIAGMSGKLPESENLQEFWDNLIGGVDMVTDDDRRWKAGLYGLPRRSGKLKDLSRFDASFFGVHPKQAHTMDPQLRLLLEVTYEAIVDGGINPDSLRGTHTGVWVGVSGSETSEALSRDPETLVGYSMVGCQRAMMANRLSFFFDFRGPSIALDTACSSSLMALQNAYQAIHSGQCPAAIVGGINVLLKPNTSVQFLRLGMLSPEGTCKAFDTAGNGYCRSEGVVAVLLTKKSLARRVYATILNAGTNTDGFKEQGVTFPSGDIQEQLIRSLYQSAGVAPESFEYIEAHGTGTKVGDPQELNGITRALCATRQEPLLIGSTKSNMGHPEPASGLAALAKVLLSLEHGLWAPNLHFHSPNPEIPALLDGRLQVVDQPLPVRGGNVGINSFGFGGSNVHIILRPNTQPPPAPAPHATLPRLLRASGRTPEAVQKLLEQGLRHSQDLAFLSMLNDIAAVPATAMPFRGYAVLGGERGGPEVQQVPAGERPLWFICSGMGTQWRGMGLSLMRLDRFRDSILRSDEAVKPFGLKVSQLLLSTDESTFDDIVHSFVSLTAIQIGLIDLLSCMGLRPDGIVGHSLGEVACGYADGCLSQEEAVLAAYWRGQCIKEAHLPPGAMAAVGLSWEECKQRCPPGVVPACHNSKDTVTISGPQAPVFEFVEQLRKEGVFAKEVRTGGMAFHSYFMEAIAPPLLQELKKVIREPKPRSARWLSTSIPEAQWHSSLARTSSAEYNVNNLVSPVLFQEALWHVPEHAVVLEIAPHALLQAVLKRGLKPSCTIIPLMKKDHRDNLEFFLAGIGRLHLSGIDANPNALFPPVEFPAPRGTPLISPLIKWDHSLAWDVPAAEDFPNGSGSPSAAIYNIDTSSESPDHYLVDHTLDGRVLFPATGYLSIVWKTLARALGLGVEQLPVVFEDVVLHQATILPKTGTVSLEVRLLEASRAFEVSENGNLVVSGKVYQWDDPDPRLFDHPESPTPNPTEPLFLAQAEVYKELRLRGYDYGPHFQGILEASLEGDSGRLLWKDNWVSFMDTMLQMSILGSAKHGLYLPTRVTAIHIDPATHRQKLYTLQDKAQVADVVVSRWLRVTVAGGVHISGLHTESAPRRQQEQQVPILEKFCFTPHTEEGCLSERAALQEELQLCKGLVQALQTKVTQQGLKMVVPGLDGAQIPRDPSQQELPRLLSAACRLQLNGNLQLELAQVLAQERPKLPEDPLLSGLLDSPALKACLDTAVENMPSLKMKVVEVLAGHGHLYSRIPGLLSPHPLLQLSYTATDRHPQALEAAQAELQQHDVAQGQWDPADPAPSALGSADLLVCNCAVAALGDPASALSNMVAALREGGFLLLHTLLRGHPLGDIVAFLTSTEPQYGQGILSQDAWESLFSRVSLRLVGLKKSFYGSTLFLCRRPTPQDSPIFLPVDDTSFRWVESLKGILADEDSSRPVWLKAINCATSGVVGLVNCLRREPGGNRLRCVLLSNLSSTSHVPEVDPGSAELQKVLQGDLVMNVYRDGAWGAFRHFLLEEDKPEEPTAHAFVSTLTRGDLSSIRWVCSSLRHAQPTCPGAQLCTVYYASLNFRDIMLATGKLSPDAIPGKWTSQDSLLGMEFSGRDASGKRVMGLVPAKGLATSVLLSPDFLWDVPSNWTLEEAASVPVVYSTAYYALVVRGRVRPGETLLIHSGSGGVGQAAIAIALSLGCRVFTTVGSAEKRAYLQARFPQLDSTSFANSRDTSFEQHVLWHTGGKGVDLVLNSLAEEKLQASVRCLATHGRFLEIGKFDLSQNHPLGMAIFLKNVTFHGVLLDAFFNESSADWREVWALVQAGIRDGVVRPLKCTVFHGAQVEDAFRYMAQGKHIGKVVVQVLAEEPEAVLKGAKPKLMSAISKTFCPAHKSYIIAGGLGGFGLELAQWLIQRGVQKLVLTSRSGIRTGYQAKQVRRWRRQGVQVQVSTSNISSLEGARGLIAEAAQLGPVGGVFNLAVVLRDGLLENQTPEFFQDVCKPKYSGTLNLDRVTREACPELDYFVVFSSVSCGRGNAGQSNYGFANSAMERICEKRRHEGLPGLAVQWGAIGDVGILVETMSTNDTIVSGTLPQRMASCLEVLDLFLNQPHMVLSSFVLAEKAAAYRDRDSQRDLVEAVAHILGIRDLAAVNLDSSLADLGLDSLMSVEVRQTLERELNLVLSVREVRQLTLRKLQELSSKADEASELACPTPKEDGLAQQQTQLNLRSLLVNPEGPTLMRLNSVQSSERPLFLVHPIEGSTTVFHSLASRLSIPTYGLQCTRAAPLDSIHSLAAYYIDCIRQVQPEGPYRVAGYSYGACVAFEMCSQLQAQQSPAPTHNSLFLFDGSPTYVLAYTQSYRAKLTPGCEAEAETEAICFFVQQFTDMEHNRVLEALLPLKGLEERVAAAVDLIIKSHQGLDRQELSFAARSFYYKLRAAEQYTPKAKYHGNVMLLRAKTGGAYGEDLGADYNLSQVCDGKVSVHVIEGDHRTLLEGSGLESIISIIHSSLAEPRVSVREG
The inhibition is the change of the read-out against control, counted positive when it falls. `O=c1c2ccccc2cnn1Cc1n[nH]c(=S)n1-c1ccccc1F`: the inhibition was -4.3% (inactive).

Consider `O=C(NCc1ccco1)c1ccc([N+](=O)[O-])cc1Cl`, for which the inhibition is 5.6% (inactive).

`Cc1sc2nc(SCCO)n(-c3ccccc3)c(=O)c2c1C`: the inhibition was -4.5% (inactive).

Take `COc1ccccc1C1CC(=O)n2c(nc(-c3ccccc3)c2-c2ccccc2)S1` (stereo not drawn): the inhibition is 54.5% (active).

On to `CCOc1cc(/C=N/NC(=O)OC)ccc1OCCSc1ccc(Cl)cc1`, for which the inhibition was -4.3% (inactive).

Regarding `COc1cc2c(=O)n(C)c3ccccc3c2cc1OC`, the inhibition was -3.2% (inactive).

As to `COc1ccc(-c2cc(NC=O)c3ncc(-c4ccccc4)n3c2)cc1OC`, the inhibition is 28.3% (inactive).

Turning to `COCCn1c(SCC(=O)Nc2cc(Cl)ccc2OC)nc2c(c1=O)SC(C)C2` (stereo not drawn), the inhibition is 20.2% (inactive).

For `O=C(COC(=O)Cc1ccc(Cl)cc1Cl)NCc1ccco1`, the inhibition was -8.2% (inactive).

Consider `CCOC1=C2[C@H]([C@H]3C(=O)N(c4ccccc4)C(=O)[C@H]3C1)[C@@H](c1ccccc1)N(S(=O)(=O)c1ccc(C)cc1)[C@H]2c1ccccc1`, for which the inhibition is 69.2% (active).

With `COc1ccc(C(=O)NN2C(=O)C3C(c4ccccc4)C=CC(c4ccccc4)C3C2=O)cc1` (stereo not drawn), the inhibition was 33.6% (inactive).

For the compound `O=C(OC1CCOC1=O)c1ccc(-c2nc3ccccc3s2)s1` (stereo not drawn), the inhibition is 51.7% (active).

Regarding `Cc1ccc(C2=NN(C(=O)COc3ncnc4ccccc34)C(c3ccco3)C2)cc1` (stereo not drawn), the inhibition is 8.9% (inactive).

For `Fc1ccc2nc(Nc3nc4c(s3)CCCC4)sc2c1`, the inhibition was 7.4% (inactive).

`COCCSc1nnc(NC(=O)c2cc(OC)c(OC)cc2[N+](=O)[O-])s1`: the inhibition is -10.4% (inactive).

In the case of `CC(NC(=O)Nc1cccc([N+](=O)[O-])c1)c1ccc2c(c1)OCO2` (stereo not drawn), the inhibition was 83.4% (active).

Take `CC[C@]12c3[nH]c4ccc(Cl)cc4c3CCN1C(=O)[C@@H](CC(=O)NCCCOC)C[C@@H]2C(=O)N1CCN(C(=O)C2CC2)CC1`: the inhibition is -5.2% (inactive).

For the compound `Cc1cccc(N=C2SC(C)CN2C(=O)CN2C(=O)NC3(CCCC3)C2=O)c1` (stereo not drawn), the inhibition is 3.9% (inactive).

Consider `O=C(Nc1ccc(C2CC2(Cl)Cl)cc1)c1cccc([N+](=O)[O-])c1` (stereo not drawn), for which the inhibition was 90.9% (active).

For `O=C(NC(Nc1nc2ccc([N+](=O)[O-])cc2s1)(C(F)(F)F)C(F)(F)F)c1ccccc1`, the inhibition was 10.8% (inactive).

Consider `CSCCC(NC(=O)c1cc([N+](=O)[O-])cc([N+](=O)[O-])c1)c1nc2ccccc2[nH]1` (stereo not drawn), for which the inhibition was 32.8% (inactive).

On to `CC1(c2ccccc2Cl)NC(=O)N(CC(=O)NC(=O)NCc2ccco2)C1=O` (stereo not drawn), for which the inhibition was -2.3% (inactive).

For the compound `COc1ccc(C2=NN(C(=O)CSc3nc(=O)n4ccc(C)cc4n3)C(c3ccc(C)cc3)C2)cc1` (stereo not drawn), the inhibition is 81.4% (active).

As for `CCOC(=O)C1=CN(Cc2ccc(Br)cc2)S(=O)(=O)NC1C` (stereo not drawn), the inhibition was 9.4% (inactive).

For `CCN1C(=O)[C@H]2[C@@H](c3ccc(-c4ccc(F)cc4)cc3)N[C@@](Cc3ccccc3)(C(=O)OC)[C@H]2C1=O`, the inhibition was 65.3% (active).

In the case of `CCOc1c(N2CCCCC2)c(=O)c1=O`, the inhibition is -8% (inactive).

As for `Cc1occc1C(=O)N/N=C/c1ccc(-c2cccc([N+](=O)[O-])c2)o1`, the inhibition was 20.7% (inactive).

For the compound `Cc1cccc(NC(=O)c2cc([N+](=O)[O-])ccc2N2CCN(C)CC2)c1`, the inhibition was 56.8% (active).

In the case of `O=C(Cc1ccc(S(=O)(=O)N2CCOCC2)s1)NCCOc1ccccc1F`, the inhibition is -0.5% (inactive).

`CC(C)(C)c1ccc(/C=C/C(=O)NC2CCS(=O)(=O)C2)cc1` (stereo not drawn): the inhibition is -0.6% (inactive).

Turning to `Brc1ccccc1/C=N/Nc1nc2ccccc2o1`, the inhibition was -4.3% (inactive).

Take `COC(=O)c1cc(C(=O)NC(C)C2CC3CCC2C3)cc([N+](=O)[O-])c1` (stereo not drawn): the inhibition is 50.5% (active).

Consider `O=S(=O)(c1ccc(F)cc1)N1CC=C(c2ccccc2)CC1`, for which the inhibition is 27.5% (inactive).

For the compound `CCc1nc2ccc(C(=O)N(C)Cc3ccco3)cn2c1N(C)C(=O)Cc1ccccc1`, the inhibition was -8% (inactive).

As for `COc1ccc(C2Nc3ccccc3C(=O)N2Cc2ccccc2)cc1Cn1nnc2ccccc21` (stereo not drawn), the inhibition was 35.8% (inactive).

Take `O=C(Nc1cccc(C(F)(F)F)c1)c1ccc(N2CCNCC2)c([N+](=O)[O-])c1`: the inhibition was -5% (inactive).

Consider `CC1=C(C(=O)OCC2CCCCC2)C(c2ccc(F)cc2)NC(=O)N1` (stereo not drawn), for which the inhibition was 17.2% (inactive).

Consider `CCOC(=O)CN1C(=O)C(=O)c2cc(C)ccc21`, for which the inhibition is -7% (inactive).

`CN(C)c1ccc(S(=O)(=O)NCC(=O)NCC2CCCCC2)cc1[N+](=O)[O-]`: the inhibition is 5.2% (inactive).

In the case of `Cc1cc(Cl)ccc1OCCCC(=O)Nc1cccc(-n2cnnn2)c1`, the inhibition is 30.3% (inactive).

Consider `CN1C(C(=O)NCc2ccco2)CC2Cn3c(nc4ccccc43)C21` (stereo not drawn), for which the inhibition is -11.9% (inactive).

For `CSCCC(NC(=O)COc1ccccc1)C(=O)OCCOc1ccc(Br)cc1` (stereo not drawn), the inhibition was 21.8% (inactive).

`O=C(/C=C/c1ccc([N+](=O)[O-])cc1)NCCSCc1ccco1`: the inhibition was 9.8% (inactive).

With `Cc1ccc(S(=O)(=O)N2C[C@@H](C)[C@]3(C2)[C@H](O)[C@H](OC(=O)NCc2ccccc2)C[C@H]2C(=O)N(c4ccccc4)C(=O)[C@H]23)cc1`, the inhibition is 18.7% (inactive).

Turning to `COC(=O)CN(c1cccc(C(C)=O)c1)S(C)(=O)=O`, the inhibition was -7% (inactive).

Take `CNC[C@@H]1Oc2c(NS(C)(=O)=O)cccc2C(=O)N([C@@H](C)CO)C[C@H]1C`: the inhibition is -11.2% (inactive).

Consider `CCN(C(=O)CSc1ncnc2c1cnn2-c1ccccc1)C1CCS(=O)(=O)C1` (stereo not drawn), for which the inhibition is 57.4% (active).

For `COc1ccccc1C(=O)N(C1=NC(C)CS1)c1ccc(Cl)cc1` (stereo not drawn), the inhibition is 6.9% (inactive).

In the case of `COc1cccc(NC(=S)N(Cc2ccc(C)cc2)Cc2ccccn2)c1`, the inhibition is 5.4% (inactive).

Turning to `CC(/C=C/c1ccccc1)=N\NC(=O)C1CC1(C)c1ccccc1` (stereo not drawn), the inhibition was 20% (inactive).

As for `O=C(CNC(=O)OCc1ccccc1)NC1CCCCNC1=O` (stereo not drawn), the inhibition is -2.6% (inactive).

As to `O=S1(=O)C[C@@H](N2CCN(CCO)CC2)[C@H](COCc2ccccc2)N1`, the inhibition is -9.7% (inactive).

Consider `CC1(C(=O)NS(=O)(=O)c2ccc(C#N)cc2)CCN1C(=O)CC1CCCC1` (stereo not drawn), for which the inhibition is 4.2% (inactive).

Turning to `CC(C)c1ccc(-c2noc(C3CCCN(S(C)(=O)=O)C3)n2)cc1` (stereo not drawn), the inhibition was 16.9% (inactive).

For the compound `O=C(NCc1ccccc1)C1CCCN(c2nc3ccsc3c(=O)s2)C1` (stereo not drawn), the inhibition was -1.5% (inactive).

Turning to `CC(=O)c1ccc(S(=O)(=O)N2CCN(c3nc4c(C)c(C)ccc4cc3C#N)CC2)cc1`, the inhibition is 61.5% (active).

Regarding `CC[C@@]12C(=O)N(c3ccccc3)C(=O)N1[C@H](c1ccc(Br)cc1)[C@@H]1C(=O)N(C(C)(C)C)C(=O)[C@@H]12`, the inhibition is 13.2% (inactive).

With `COc1ccc(S(=O)(=O)N2CCOCC2)cc1NC(=O)c1ccc(OCC(C)C)c(OC)c1`, the inhibition is 27.8% (inactive).

As to `O=C(Nc1ccc(OC(F)(F)F)cc1)c1ccc2c(c1)no[n+]2[O-]`, the inhibition was 50.7% (active).

As for `CCCCOC(=O)CNc1nnc(SCC(=O)OCC)[nH]c1=O`, the inhibition was 50.2% (active).

`O=C(c1cnccn1)N1CCN(S(=O)(=O)c2cccc(Cl)c2)CC1`: the inhibition was -6.3% (inactive).

Take `Cn1c(NN)nc2sc3c(c2c1=O)CCC3`: the inhibition was 0% (inactive).

In the case of `COc1cc(-c2n[nH]c(=S)n2Cc2ccccc2)cc(OC)c1OC`, the inhibition is -3.4% (inactive).

`Cc1cccc(N(CC(=O)N2CCCC2)S(C)(=O)=O)c1C`: the inhibition is -4.4% (inactive).

With `O=C(COC(=O)c1ccccc1Cl)NC1CCCCCCC1`, the inhibition is 8.2% (inactive).

Regarding `NC(=O)COC(=O)c1sc2cc(F)ccc2c1Cl`, the inhibition is 5% (inactive).

For the compound `N#CCC(=O)N/N=C/c1ccc(SCC(=O)Nc2ccccc2)o1`, the inhibition is -2.5% (inactive).

Regarding `CC(C)(C)NC(=O)NC(=O)COC(=O)Cc1c(F)cccc1Cl`, the inhibition is 4.6% (inactive).

With `COCC1CCN(C(=O)C2CCC(=O)N(Cc3cccc(C(F)(F)F)c3)C2)CC1` (stereo not drawn), the inhibition was -6.2% (inactive).

For the compound `COCCNC(=O)CSc1nc2c(n1-c1ccccc1)CCCC2`, the inhibition was -7.1% (inactive).

With `Fc1ccc(-n2c(Cc3ccccc3)nnc2SCc2nc(-c3ccc(Cl)cc3)no2)cc1`, the inhibition is 52.6% (active).

Consider `O=C(Nc1nnc(SCc2ccccc2Cl)s1)c1cccc([N+](=O)[O-])c1`, for which the inhibition was 58.6% (active).

Turning to `CC1CCN(c2ccc(C(=O)NCc3ccc4c(c3)OCO4)cc2[N+](=O)[O-])CC1`, the inhibition is 13.7% (inactive).

Regarding `Cc1ccc(N2C(=O)S/C(=C/c3cn(C)c4ccccc34)C2=O)cc1`, the inhibition is 28.7% (inactive).

For the compound `C[C@H]1CN([C@@H](C)CO)C(=O)CCCn2nncc2CO[C@@H]1CN(C)Cc1ccc(Oc2ccccc2)cc1`, the inhibition was -4.9% (inactive).

`O=C(COc1ccc(Cl)cc1)NCCC1=CCCCC1`: the inhibition was 15.7% (inactive).

Regarding `O=C(CCNS(=O)(=O)c1cccs1)N1CCN(c2ccc(F)cc2)CC1`, the inhibition was -4.4% (inactive).

`Cc1nnc(-c2ccc(Oc3ccc(C)c(C)c3)c([N+](=O)[O-])c2)o1`: the inhibition is 21.4% (inactive).

Turning to `CCC(CC)COC(=O)C1=C(C)NC(=O)NC1c1ccc([N+](=O)[O-])cc1` (stereo not drawn), the inhibition is 71.6% (active).

With `COc1ccc(OC)c(NC(=O)c2cc(-c3cc(F)ccc3OCC3CCCO3)n[nH]2)c1` (stereo not drawn), the inhibition is 22.4% (inactive).

In the case of `CC(C)[C@H](NC(=O)N1c2ccccc2NC(=O)[C@@H]1C(C)C)C(=O)N[C@H](C(=O)O)c1ccccc1`, the inhibition was -2.6% (inactive).

Turning to `COc1ccc([N+](=O)[O-])cc1NCC(=O)c1ccc(C)cc1`, the inhibition was 11.8% (inactive).

For `Cc1ccc(C(=O)C(=S)N2CCOCC2)cc1`, the inhibition is -7.7% (inactive).

For `COc1ccc([C@@H]2[C@@H]3C(=O)N(C(C)(C)C)C(=O)[C@@H]3[C@]3(Cc4ccccc4)C(=O)N(c4cccc(Br)c4)C(=O)N23)cc1`, the inhibition was 89.7% (active).

For `O=C(Nc1ccccc1Cl)/C(Cl)=C(\Cl)S(=O)c1ccccc1` (stereo not drawn), the inhibition was 73.7% (active).

In the case of `COc1ccc(-c2nc3cnccn3c2NC(C)(C)CC(C)(C)C)cc1O`, the inhibition is 55% (active).

Regarding `CSCCC(NC(=O)COc1ccccc1)C(=O)OCc1ccc(Cl)cc1` (stereo not drawn), the inhibition was 24.4% (inactive).

For `CC1=CC(=C(C#N)c2nc3ccccc3s2)C=C(C)N1c1ccc(F)cc1F`, the inhibition was 59.2% (active).
